# Laboratory results from PubChem BioAssay (NCATS).
# Records with an inconclusive call do not appear. Unmarked numbers belong to inactive results. Active and inactive are the calls of the source. Calls come from the whole dose curve; as a rule, active = well fitted inhibition curve with a large enough effect; inconclusive = small, poorly fitted or top-dose-only effect; inactive = flat fitted curve, though single readings scatter.
# Biological target: Calcium and integrin-binding protein 1 (Homo sapiens) (UniProt Q99828)
# Sequence (Q99828 whole entry, looked up): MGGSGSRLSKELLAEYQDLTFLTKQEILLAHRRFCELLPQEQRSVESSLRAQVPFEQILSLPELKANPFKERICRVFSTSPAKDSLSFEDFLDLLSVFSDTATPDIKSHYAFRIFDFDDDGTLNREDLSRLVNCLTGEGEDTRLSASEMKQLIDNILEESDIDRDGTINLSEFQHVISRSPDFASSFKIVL
# Assay: Primary qHTS for Identification of Calcium Integrin Binding Protein 1 (CIB1) Competitor (AID 1508620);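 note: GST tagged CIB1 binding a fluorescein labelled alphaIIb integrin peptide tracer; top concentration of the series differs between compounds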
# Settings: CIB1-GST / FITC-alphaIIb peptide fluorescence polarization; series mostly up to 114 µM; activity change, negative = inhibition: at the top concentration
# Excerpt: Assay Provider: Ulhas P. Naik, PhD Sidney Kimmel Medical College Thomas Jefferson University, Philadelphia, PA Primary function of platelets is to maintain hemostasis. At the site of vascular injury, platelets adhere to adhesive proteins such as collagen and von Willebrand factor. Adherent platelets are activated and generate soluble platelet agonists such as thrombin, ADP and thromboxane A2. Following exposure of circulating platelets to these agonists, results in platelet shape change, granule secretion and activation of platelet integrin alphaIIb-beta3. Ligand binding to activated integrin alphaIIb-beta3 triggers outside-in signaling, leading to platelet aggregation, stabilization of platelet plug, and clot retraction. Upon atherosclerotic plaque rupture also causes platelet plug formation, which underlies a number of cardiovascular diseases such as myocardial infraction and stroke. A number of anti-platelet drugs such as aspirin, clopidogrel, prasugrel, vorapaxar, and eptifibatide are currently available to prevent the thrombotic complications. However, these anti-platelet agents have several limitations including inherent variability in individual responses, developing resistance, and serious bleeding side effects. For these reasons they are not suitable for long-term protection. Based on the experiences with current anti-platelet drugs, it appears that the most useful therapeutic approach is to intersect the secondary responses such as integrin outside-in signaling or recruitment of platelets by TxA2 and secreted ADP. Compounds, which can largely preserve the primary hemostatic function of platelets but inhibit secondary response will be most desired therapeutic agents for treatment of cardiovascular disease. CIB1 is a calcium integrin binding protein, which specifically interact with the alphaIIb subunit of integrin alphaIIb-beta3. Binding of CIB1 to alphaIIb regulates the outside-in signaling in platelets, which is needed for thrombus stabilization and thrombus growth. […] Therefore, we propose that discovery of a small molecule that can prevent the association of CIB1 and alphaIIb-beta3 will be a potential anti-platelet agent that can block the thrombus formation without undue effect on hemostasis. Reference: [1] Naik MU, Nigam A, Manrai P, et al. CIB1 deficiency results in impaired thrombosis: the potential role of CIB1 in outside-in signaling through integrin alpha IIb beta 3. J Thromb Haemost.
# PROTOCOL TABLES SEQUENCE No. (1, 2, 3, etc.); […] (e.g., Cells, Incubation, Reagent, etc.); VALUE and DESCRIPTION. 1; Reagent; 3 uL; Protein or buffer (4/3x) 2; Compound; 46 nL; Control inhibitor / compound library 3; Time; 15 min; Room temperature incubation 4; Reagent; 1 uL; Fluorescent labeled peptide (4x) 5; Time; 1000 rpm; Centrifuge 6; Time; 15 min; Room temperature incubation 7; Detection; Ex 480/ Em 540; ViewLux Fluorescence Read NOTES (numbers refer to sequence above) 1; Protein Mixture: C1B1-GST (final concentrations of 1 uM). […] 3; Room temperature incubation. 4; Fluorescent Labeled Peptide: FITC-aIIb (final concentration of 100 nM). Sequence of alphaIIb peptide: Acetyl-[…]-FITC (purity is 95.83%). 5; Centrifuge 1000 rpm (164 g) for 15 seconds. 6; Room temperature incubation. 7; ViewLux Fluorescent Polization Read: excitation = 480(20) / emission = 540(25) S and P; FITC Dichroic mirror.
# % is set by controls: 0 for no effect and ±100 for the full control effect.
SMILES,Potency,"activity change, negative = inhibition"
C#CCN(C)[C@H](C)Cc1ccccc1,inactive,
C[C@@H]1[C@@H](C(=O)C[C@H]2O[C@@H]3O[C@]4(C)CC[C@@H]5[C@H](C)CC[C@@H]([C@H]2C)[C@@]35OO4)O[C@@H]2O[C@]3(C)CC[C@H]4[C@H](C)CC[C@@H]1[C@@]24OO3,,-2% [at 57.7 µM]
NCCc1cc(O)c(O)cc1O,,-2.9%
CC(C)=CCOc1c2occc2cc2ccc(=O)oc12,,-1.67%
O=C(NC(O)C(Cl)(Cl)Cl)NC(O)C(Cl)(Cl)Cl (stereo not given),,-2.41%
CNC(=O)N1N=C(c2ccc(N)cc2)c2cc3c(cc2CC1C)OCO3 (stereo not given),inactive,
O=C1CC[C@@]2(O)[C@H]3Cc4ccc(O)c5c4[C@@]2(CCN3CC2CC2)[C@H]1O5,inactive,
CC(=O)[C@H]1CC[C@H]2[C@@H]3CC[C@H]4C[C@](C)(O)CC[C@]4(C)[C@H]3CC[C@]12C,,4.34%
Oc1cccc2cccnc12,,4.18%
NN=C(N)N,,3.34%
CC(C)(N)Cc1ccc(Cl)cc1,,6.65%
c1ccc2c(c1)OCC(C1=NCCN1)O2 (stereo not given),,-4.69%
CNC(=O)c1ccc(N2C(=S)N(c3ccc(C#N)c(C(F)(F)F)c3)C(=O)C23CCC3)cc1F,inactive,
CCC(=O)C(CC(C)N(C)C)(c1ccccc1)c1ccccc1 (stereo not given),,-3.48% [at 228 µM]
CCCC1CCCCN1 (stereo not given),,1.6%
COc1ccc2c(c1OC)CN1CCc3cc4c(cc3C1C2)OCO4 (stereo not given),inactive,
c1ccc(C2CC2)c(OCC2=NCCN2)c1,,3.03%
Cc1sc2c(c1C)C(c1ccc(Cl)cc1)=N[C@@H](CC(=O)OC(C)(C)C)c1nnc(C)n1-2,,-0.73% [at 57.7 µM]
N[C@@H]1C[C@H]1c1ccccc1,,3.16%
COc1ccc(Cc2nccc3cc(OC)c(OC)cc23)cc1OC,inactive,

SMILES,Potency,"activity change, negative = inhibition"
C#CCOC(C(=O)OCCN(C)C)(c1ccccc1)c1ccccc1,,-2.35%
Clc1cccc(N2CCNCC2)c1,,24.2%
C=CCN1CC[C@]23c4c5ccc(O)c4O[C@H]2C(=O)CC[C@@]3(O)[C@H]1C5,,-0.743%
C=C1CC[C@@]2(O)[C@H]3Cc4ccc(O)c5c4[C@@]2(CCN3CC2CC2)[C@H]1O5,,1.99%
CN1CCN(C(=O)O[C@H]2c3nccnc3C(=O)N2c2ccc(Cl)cn2)CC1,inactive,
Oc1cc(Cl)ccc1Oc1ccc(Cl)cc1Cl,,-1.84%
C[C@@H]1[C@@H](CC(C[C@H]2O[C@@H]3O[C@]4(C)CC[C@@H]5[C@H](C)CC[C@@H]([C@H]2C)[C@@]35OO4)C[S+](=O)([O-])c2ccc(COC(=O)N(C)C)cc2)O[C@@H]2O[C@]3(C)CC[C@H]4[C@H](C)CC[C@@H]1[C@@]24OO3 (stereo not given in full),,-2.91% [at 57.7 µM]
CC[N+](CC)(CC)CC,,-3.98%
Cc1ccc(S(=O)(=O)N[C@@H](CCCCN)C(=O)CCl)cc1,,-9.14%
C[C@]12C/C(=C/O)C(=O)C[C@@H]1CC[C@@H]1[C@@H]2CC[C@@]2(C)[C@H]1CC[C@]2(C)O,,1.5%
O=c1[nH]c2ccccc2n1C1CCN(CCCC(c2ccc(F)cc2)c2ccc(F)cc2)CC1,,2.04%
CCOP(=S)(OCC)Oc1cc(C)nc(C(C)C)n1,,0.0419%
Fc1ccc(C(OCCN2CCN(CCCc3ccccc3)CC2)c2ccc(F)cc2)cc1,inactive,
O=C1NCN(c2ccccc2)C12CCN(CC1COc3ccccc3O1)CC2 (stereo not given),,2.03%
C[C@]12CC[C@H]3[C@@H](CCC4=CC(=O)CC[C@@H]43)[C@@H]1CC[C@@H]2OC(=O)CCc1ccccc1,,3.46%
CC1NCCOC1c1ccccc1 (stereo not given),,2.95%
CN(C)CCN(C)CCc1ccc(Cl)c(Cl)c1,,-3.16% [at 57.7 µM]
Cn1c(CCCC(=O)O)nc2cc(N(CCCl)CCCl)ccc21,inactive,
Clc1ccc(COC(Cn2ccnc2)c2ccc(Cl)cc2Cl)cc1 (stereo not given),inactive,
CO[C@]12CC[C@@]3(C[C@@H]1[C@](C)(O)C(C)(C)C)[C@@H]1Cc4ccc(O)c5c4[C@@]3(CCN1CC1CC1)[C@H]2O5,,2.88% [at 228 µM]
